Compound activity: PubChem BioAssay, DiRusso Lab, Biochemistry Department, University of Nebraska
Chlamy TAG: inducers of TAG accumulation in Chlamydomonas, primary screen, qHTS, Chlamydomonas reinhardtii; Nile Red fluorescence, 72 h; calls only at 10 µM (by protocol); actives 0.84% (n = 44,000); AID 1159537, 2015; call rule not given here;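 further: hits raise Nile Red signal meaning more stored TAG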
Active calls of the source: *; i = inactive; + = active, no number. Only a selection was taken, and hits are over-represented in it overall.

SMILES | Chlamy TAG
O=C(Nc1ccc([N+](=O)[O-])cc1)c1cccc(Cl)c1Cl | +
O=C(Nc1ccccc1O)c1ccc([N+](=O)[O-])cc1 | i
COc1cc(C2C(C#N)=C(N)OC(C)=C2C(C)=O)c([N+](=O)[O-])cc1OC (stereo not drawn) | i
C=CCN1C(=O)C(=O)c2cc(Br)ccc21 | +
Cc1csc(NC(=O)c2ccccc2I)n1 | i
Fc1ccccc1CSc1nc2ncccc2[nH]1 | i
CCOC(=O)N1CCN(CC(O)COc2ccc(Cl)cc2Cl)CC1 (stereo not drawn) | i
CC1CCCC(N2CCN(Cc3ccccc3)CC2)C1 (stereo not drawn) | +
CC(O)c1nc2ccccc2n1Cc1ccccc1Cl (stereo not drawn) | i
COc1ccc(CN2CCN(c3ccccc3Cl)CC2)c(OC)c1OC | i
Cc1c(Cl)ccc(S(=O)(=O)NCCN2CCOCC2)c1Cl | i
O=C(Nc1ccc(Cc2ccncc2)cc1)c1cc(Br)ccc1Cl | +
Clc1ccc(OCCOCCN2CCOCC2)cc1Cl | i
Clc1ccc(CN2CCOCC2)cc1Cl | i
O=C(C1CCN(CC2CCCCC2)CC1)N1CCN(c2ccccc2F)CC1 | +
CN(C)CCOc1ccc(Cl)cc1Cl | i
Cc1ccc(NC(=O)c2ccoc2C)c([N+](=O)[O-])c1 | i
CN(CCc1ccccc1)C1CCN(Cc2ccccc2)CC1 | +
O=C(O)CNC(=O)NC12CC3CC(CC(C3)C1)C2 | i
O=C(CSc1nnnn1-c1ccc2c(c1)OCO2)N1CCOCC1 | i
NS(=O)(=O)c1cccc(C(=O)Nc2ccc(Br)cc2)c1 | i
COc1cccc(N2CCN(Cc3ccsc3)CC2)c1 | +
Cc1cccc(-c2cc(NC(=O)c3ccccc3[N+](=O)[O-])n[nH]2)c1 | i
COc1ccc(N2CCN(C(=O)c3cncc(Br)c3)CC2)cc1 | i
CCN1CCN(C2CCC(C)C2)CC1 (stereo not drawn) | i
SMILES | Chlamy TAG
O=C(CCSc1ccccc1)Nc1ccc(F)cc1F | i
COc1ccc(Cl)cc1S(=O)(=O)NCc1cccnc1 | i
COc1ccc(CNC2CCCC(C)C2)cc1 (stereo not drawn) | +
CCc1nnc(NC(=O)COc2ccc(Cl)cc2Cl)s1 | i
Cc1ccc(N(CC(=O)NC(C)c2ccccc2)S(C)(=O)=O)cc1Cl (stereo not drawn) | i
COc1cc(CN2CCN(Cc3cccc([N+](=O)[O-])c3)CC2)cc(OC)c1OC | i
CC(=O)Nc1ccc(S(=O)(=O)Nc2ccc(C)cc2[N+](=O)[O-])cc1 | i
CCN(CC)S(=O)(=O)c1cc(C(=O)Nc2ccccc2[N+](=O)[O-])ccc1Br | i
Brc1ccccc1OCCCN1CCOCC1 | i
OC(Cc1ccccc1)c1ccccc1 (stereo not drawn) | i
O=C(Nc1ccccc1C(=O)NCc1ccccc1)c1ccccc1F | i
c1ccc(CN2CCN(C3CC4CCC3C4)CC2)cc1 (stereo not drawn) | +
O=C(Nc1ccc2c(c1)OCO2)c1c(F)c(F)c(F)c(F)c1F | +
CC1CCC(N2CCCN(C)CC2)CC1 (stereo not drawn) | i
C#CCN1C(=O)C(=O)c2cc(Br)ccc21 | i
COc1cc(OC)c(OC)cc1CN1CCC(N2CCN(c3ccccc3OC)CC2)CC1 | i
CCSc1nc2sc3c(c2c(=O)n1-c1ccc(OC)cc1)CC(C)(C)OC3 | i
O=C(Nc1ccccc1C(=O)NCCc1ccccc1)c1ccncc1 | i
Cc1cc(-c2ccc(NC(=O)c3ccco3)c(C)c2)ccc1NC(=O)c1ccco1 | i
COc1ccccc1NC(=O)N1CCN(c2ccccn2)CC1 | +
O=C(Nc1cccc([N+](=O)[O-])c1)c1ccccc1Cl | i
COCCNS(=O)(=O)c1cc(Cl)ccc1OC | +
CC1CCCCN1S(=O)(=O)c1ccc(C(=O)Nc2ccc([N+](=O)[O-])cc2)cc1 (stereo not drawn) | i
OCCN1CCN(C/C=C/c2ccccc2)CC1 | i
CN1CCN(CCCOc2ccc(Cl)cc2C(C)(C)C)CC1 | i
SMILES | Chlamy TAG
CCN(Cc1ccccc1)C(=O)C1CCN(CCCc2ccccc2)CC1 | +
O=C(O)c1ccc(CN2CCN(c3ccc([N+](=O)[O-])cc3)CC2)cc1 | i
Cc1onc(-c2c(Cl)cccc2Cl)c1C(=O)Nc1nc2ccc([N+](=O)[O-])cc2s1 | i
N#CC(=C(O)c1ccco1)c1nc2ccccc2[nH]1 | i
Cc1ccc(C(C)C)cc1OCCCN1CCNCC1 | i
C=CCc1cc(C)ccc1OCCOCCN1CCOCC1 | i
Cc1c(Cc2ccccc2)[nH]c2ccccc12 | i
